The results in this text go back to PubChem BioAssay (NCI).

Test systems include NCI-H23 lung; NCI-H226 lung; NCI-H322M lung; HOP-62 NSCLC; NCI-H460 lung; HOP-92 NSCLC; NCI-H522 lung; A549/ATCC NSCLC; 786-0 renal; COLO 205 colon.
Holding throughout (experiment): NCI-60 one-dose screen, 48 h (100 = growth as untreated, 0 = no growth, -100 = all killed)
Holding throughout (settings): 10 µM unless noted

Compounds without any hit were thinned out: in the full panel of roughly 83,000, 20% have a hit.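 The test compound was applied at a single concentration to cells in 96-well plates for 48 hours, and percent growth was recorded.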 Unmarked numbers belong to inactive results. Active and inactive are the calls of the source. How the source made its calls: active means growth percent below 10; inactive means the rest.

On to `CCc1ccc(Oc2cn[nH]c2-c2ccc(OCCc3ccc(F)cc3)cc2O)cc1`, for which the growth is 92.8% in the assay on NCI-H23 lung; 96.7% in the assay on NCI-H226 lung; 98.6% in the assay with NCI-H322M lung; 114% with HOP-62 NSCLC; 94.8% in the assay on NCI-H460 lung; 83.2% in the assay on HOP-92 NSCLC. In addition, the growth in the assay with NCI-H522 lung was -36.5% (active); in the assay on A549/ATCC NSCLC, 66.9%; in the assay with 786-0 renal, 99.7%; with COLO 205 colon, 108%.

On to `C/C(Nc1ccc(Cl)c(Cl)c1)=C1\CCOC1=O`, for which the growth in the assay with NCI-H23 lung was 93.3%; in the assay with NCI-H226 lung it was 90.4%; in the assay on NCI-H322M lung, 101%; in the assay with HOP-62 NSCLC, 80.3%; in the assay on NCI-H460 lung, 92.5%; with HOP-92 NSCLC, 75.6%. For the same compound, the growth in the assay on NCI-H522 lung was 58%; in the assay on A549/ATCC NSCLC, 88.6%; in the assay with 786-0 renal, 81.7%; in the assay with COLO 205 colon, 134%.

For `COc1ccc2nc3ccc(OC)cc3c(SCCCN)c2c1`, the growth in the assay on NCI-H23 lung was 74.5%; in the assay with NCI-H226 lung, 97.8%; in the assay with NCI-H322M lung, 114%; with HOP-62 NSCLC it was 79.8%; with NCI-H460 lung it was 110%; with HOP-92 NSCLC, 43.6%. For the same compound, the growth with NCI-H522 lung is 57.7%; in the assay with A549/ATCC NSCLC, 79.6%; with 786-0 renal it was 49%; with COLO 205 colon, 48.9%.

For `C=C(C)[C@@H]1CC[C@]2(C(=O)NCC#CCN3CCN(C)CC3)CC[C@]3(C)[C@H](CC[C@@H]4[C@@](C)(CCC#N)[C@H](C(=C)C)CC[C@]43C)[C@@H]12`, the growth in the assay on NCI-H23 lung was 75.7%; in the assay with NCI-H226 lung, 57.6%; with NCI-H322M lung, 74.9%; with HOP-62 NSCLC, 65.6%; in the assay on NCI-H460 lung it was 26.4%; in the assay with HOP-92 NSCLC it was 8.35% (active). Besides, the growth is 68.5% in the assay on NCI-H522 lung, 49.6% with A549/ATCC NSCLC, 54.5% with 786-0 renal and 57.8% in the assay on COLO 205 colon.

As for `COc1ccc2[nH]cc(-c3nc(-c4cn(C)c5c(Cl)nccc45)cs3)c2c1`, the growth is 58.3% with NCI-H23 lung; 40.8% in the assay on NCI-H226 lung; 75.5% with NCI-H322M lung; 56.6% with HOP-62 NSCLC; 6.1% (active) with NCI-H460 lung; 78.8% in the assay with HOP-92 NSCLC. Also, the growth in the assay on NCI-H522 lung was 13.9%; in the assay with A549/ATCC NSCLC, 33.8%; in the assay on 786-0 renal it was 16.2%; in the assay with COLO 205 colon it was 32.9%.

With `CC1(C)CC2=C3C=C[C@@H]4[C@@]5(C)CCC(=O)C(C)(C)[C@@H]5CC[C@@]4(C)[C@]3(C)CC[C@@]2(C(=O)O)CC1=O`, the growth was 71.6% in the assay on NCI-H23 lung; 53% in the assay with NCI-H226 lung; 59.7% in the assay with NCI-H322M lung; 76% with HOP-62 NSCLC; 76.7% in the assay with NCI-H460 lung; 25.8% in the assay with HOP-92 NSCLC. For the same compound, the growth with NCI-H522 lung was 65.1%; in the assay with A549/ATCC NSCLC, 48.3%; in the assay with 786-0 renal, 31.7%; in the assay with COLO 205 colon, 68.6%.

On to `CCn1c(SCC(=O)c2ccc(Br)cc2)nnc1-c1ccncc1`, for which the growth in the assay with NCI-H23 lung is 105%; with NCI-H226 lung, 99%; in the assay with NCI-H322M lung it was 110%; in the assay with HOP-62 NSCLC, 109%; in the assay on NCI-H460 lung, 108%; in the assay with HOP-92 NSCLC it was 114%. Moreover, the growth in the assay with NCI-H522 lung is 96%; in the assay on A549/ATCC NSCLC it was 106%; with 786-0 renal, 114%; with COLO 205 colon, 114%.

As for `CC1(C)CC[C@]2(c3nnc(-c4ccncc4)o3)CC[C@H]3C(=CC[C@H]4[C@@]3(C)CC[C@H]3C(C)(C)C(=O)CC[C@]43C)[C@@H]2C1`, the growth is 71.7% in the assay on NCI-H23 lung; 60.6% in the assay with NCI-H226 lung; 94.4% in the assay with NCI-H322M lung; 85.7% in the assay with HOP-62 NSCLC; 40.4% in the assay with NCI-H460 lung; 76% with HOP-92 NSCLC. Moreover, the growth was 64.2% in the assay with NCI-H522 lung, 73.9% in the assay with A549/ATCC NSCLC, 66.3% in the assay on 786-0 renal and 67.9% with COLO 205 colon.

`N#CC1C=CN(CC(N)=O)c2ccc3cccnc3c21` (stereo not given): the growth with NCI-H23 lung is 94.7%; with NCI-H226 lung, 87.5%; with NCI-H322M lung, 97.3%; in the assay on HOP-62 NSCLC, 95.2%; with NCI-H460 lung it was 103%; in the assay on HOP-92 NSCLC, 98.3%. Also, the growth with NCI-H522 lung is 85.6%; with A549/ATCC NSCLC, 88.9%; with 786-0 renal, 98.3%; in the assay on COLO 205 colon, 80.3%.

With `N#CC1=C(N)Oc2c(sc3c(F)cccc23)C1c1ccc(F)cc1` (stereo not given), the growth in the assay on NCI-H23 lung was 38.9%; in the assay on NCI-H226 lung, 36.5%; in the assay with NCI-H322M lung, 49.3%; in the assay on HOP-62 NSCLC, 35.1%; with NCI-H460 lung it was 11.6%; in the assay on HOP-92 NSCLC it was 44.5%. Moreover, the growth was -3.69% (active) in the assay on NCI-H522 lung, 25.7% in the assay with A549/ATCC NSCLC, 19.8% with 786-0 renal and 13% with COLO 205 colon.

For the compound `COc1ccc2c(O)c(/C=C3\N=Nc4ccccc43)oc2c1C[C@@H]1CCNC[C@H]1F`, the growth in the assay with NCI-H23 lung was 70.2%; with NCI-H226 lung, 58.3%; in the assay with NCI-H322M lung, 87.6%; in the assay on HOP-62 NSCLC, 71.4%; in the assay with NCI-H460 lung it was 11.2%; in the assay with HOP-92 NSCLC it was 65.1%. The growth was 58.1% with NCI-H522 lung, 35.8% with A549/ATCC NSCLC, -62.9% (active) in the assay on 786-0 renal and 58.2% with COLO 205 colon.

For `Cc1ccc(Cc2cnc(NC(=O)c3cc(Br)cs3)s2)cc1`, the growth was 73.1% in the assay on NCI-H23 lung; 73.1% with NCI-H226 lung; 79.7% in the assay with NCI-H322M lung; 50.8% with HOP-62 NSCLC; 46.7% in the assay on NCI-H460 lung; 59.1% in the assay with HOP-92 NSCLC. Also, the growth in the assay on NCI-H522 lung was 34.3%; in the assay on A549/ATCC NSCLC, 51%; with 786-0 renal, 67.8%; with COLO 205 colon, 80%.

In the case of `Cn1ccnc1C(=O)C(=O)Nc1ccc(CC(=O)Nc2ccccc2)cc1`, the growth with NCI-H23 lung was 104%; in the assay on NCI-H226 lung it was 96.4%; in the assay with NCI-H322M lung, 102%; with HOP-62 NSCLC, 107%; in the assay on NCI-H460 lung, 102%; in the assay on HOP-92 NSCLC, 103%. For the same compound, the growth with NCI-H522 lung was 99.5%; with A549/ATCC NSCLC, 108%; in the assay with 786-0 renal, 104%; in the assay with COLO 205 colon, 109%.
